Test results as given in PubChem BioAssay (NCATS).
Records with an inconclusive call do not appear. Activity calls are given as the source filed them. Unless noted, the call rests on the fitted dose curve; in most records, active means well fitted curve in the direction sought with a large enough effect; inconclusive means small, poorly fitted or top-dose-only effect, or another doubt; inactive means no such curve, though single readings can be large; an effect the other way counts as inactive or inconclusive.

Legend:
[1] = qHTS for Inhibitors of Plasmodium falciparum (DD2) proliferation (AID 504314);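 further: parasite DNA measured by SYBR Green fluorescence after red cell lysis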; settings: P. falciparum Dd2 in erythrocytes, SYBR Green growth, 72 h; series mostly up to 1.12 µM
How it was run: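 Fluorescence read-out (ex 485/em 535 nm) of SYBR Green-stained parasite DNA quantifies intraerythrocytic growth. Cultures at 0.3% parasitemia and 2.5% hematocrit were treated for 72 h; data normalized to DMSO and 0.29 uM artemisinin wells.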

[2] = qHTS for Inhibitors of Plasmodium falciparum (GB4) proliferation (AID 504315); further: nearly all actives have a fitted effect of over 50% in size; settings: P. falciparum GB4 in erythrocytes, SYBR Green DNA, 72 h; series mostly up to 6.7 µM
How it was run: (§1)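 Erythrocytes infected with P. falciparum line (0.3% parasitemia, 2.5% hematocrit final) incubated with compounds 72 h at 37 °C, 5% CO2; SYBR Green lysis buffer added, fluorescence read next day. Normalized to 0.29 uM artemisinin and DMSO.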

[3] = qHTS for Inhibitors of Plasmodium falciparum (7G8) proliferation (AID 504316); further: nearly all actives have a fitted effect of over 65% in size; settings: P. falciparum 7G8 in erythrocytes, SYBR Green DNA, 72 h; series mostly up to 6.7 µM
How it was run: as §1

[4] = qHTS for Inhibitors of Plasmodium falciparum (CP250) proliferation (AID 504320); settings: P. falciparum CP250 in erythrocytes, SYBR Green DNA, 72 h; series mostly up to 6.7 µM
How it was run: as §1

[5] = qHTS for Inhibitors of Plasmodium falciparum (HB3) proliferation (AID 504318); further: nearly all actives have a fitted effect of over 60% in size; settings: P. falciparum HB3 in erythrocytes, SYBR Green DNA, 72 h; series mostly up to 7.21 µM
How it was run: as §1

[6] = target: 3',5'-cyclic-AMP phosphodiesterase 4B (Homo sapiens) (UniProt Q07343); test: qHTS Assay for Inhibitors of PDE-IV (AID 607; active means well fitted activation curve with a large enough effect in the main read-out, with a control signal flat, not every such curve was filed as active); settings: HEK293 ACTOne CNG channel cells, membrane potential fluorescence; series mostly up to 22.9 µM
Chain of 3',5'-cyclic-AMP phosphodiesterase 4B (Homo sapiens) (Q07343 whole entry, looked up): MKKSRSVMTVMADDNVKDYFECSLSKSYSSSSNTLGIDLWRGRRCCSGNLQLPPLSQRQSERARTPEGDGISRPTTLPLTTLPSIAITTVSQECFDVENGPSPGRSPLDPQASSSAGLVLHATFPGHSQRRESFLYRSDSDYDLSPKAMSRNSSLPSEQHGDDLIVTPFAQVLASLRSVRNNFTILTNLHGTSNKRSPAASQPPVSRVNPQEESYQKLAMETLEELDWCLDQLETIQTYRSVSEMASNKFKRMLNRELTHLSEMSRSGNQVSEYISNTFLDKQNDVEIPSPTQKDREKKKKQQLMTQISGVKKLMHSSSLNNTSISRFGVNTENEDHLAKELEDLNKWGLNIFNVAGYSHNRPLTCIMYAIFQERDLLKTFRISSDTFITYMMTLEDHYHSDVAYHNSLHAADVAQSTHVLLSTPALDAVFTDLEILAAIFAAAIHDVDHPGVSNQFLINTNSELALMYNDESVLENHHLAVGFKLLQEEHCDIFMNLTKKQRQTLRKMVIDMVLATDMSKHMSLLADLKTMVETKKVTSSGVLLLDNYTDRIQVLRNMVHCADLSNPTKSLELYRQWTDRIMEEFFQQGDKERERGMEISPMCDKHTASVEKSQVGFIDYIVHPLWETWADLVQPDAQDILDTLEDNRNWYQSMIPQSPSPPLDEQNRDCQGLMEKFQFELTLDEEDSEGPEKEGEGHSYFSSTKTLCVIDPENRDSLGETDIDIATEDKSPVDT
How it was run: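 Live HEK293 cells with a modified cyclic nucleotide-gated (CNG) channel report intracellular cAMP via membrane-potential dye fluorescence (ex 535/em 590 nm). Endogenous PDE-IV was targeted. Compounds were tested at up to 22.9 uM final; RO 20-1724 100 uM served as control.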

[7] = target: Mitogen-activated protein kinase 10 (Mus musculus) (UniProt Q61831); test: JNK3 AlphaScreen Assay (AID 530; active means well fitted curve in either direction with a large enough effect, not every such curve was filed as active;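 further: kinase came from lysate of stimulated human HepG2 cells; signal reports phosphorylation of biotinylated GST-cJun 1-79 at Ser73 with 10 µM ATP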); settings: JNK3 lysate, c-Jun phosphorylation; series mostly up to 57.1 µM
How it was run: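 Room-temperature AlphaScreen kinase assay; pre-activated HepG2 lysate as JNK3 source, biotin-GST-cJun(1-79) substrate, 10 uM ATP, compound 15 min preincubation.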

[8] = target: Cytochrome P450 2C9 (Homo sapiens) (UniProt P11712); test: qHTS Assay for Inhibitors and Substrates of Cytochrome P450 2C9 (AID 883); settings: recombinant CYP2C9, luciferin-H luminescence, 60 min; series mostly up to 57.1 µM; further: potency means the concentration at half of the fitted maximal effect; nearly all actives have a fitted effect of over 60% in size
Chain of Cytochrome P450 2C9 (Homo sapiens) (P11712 whole entry, looked up): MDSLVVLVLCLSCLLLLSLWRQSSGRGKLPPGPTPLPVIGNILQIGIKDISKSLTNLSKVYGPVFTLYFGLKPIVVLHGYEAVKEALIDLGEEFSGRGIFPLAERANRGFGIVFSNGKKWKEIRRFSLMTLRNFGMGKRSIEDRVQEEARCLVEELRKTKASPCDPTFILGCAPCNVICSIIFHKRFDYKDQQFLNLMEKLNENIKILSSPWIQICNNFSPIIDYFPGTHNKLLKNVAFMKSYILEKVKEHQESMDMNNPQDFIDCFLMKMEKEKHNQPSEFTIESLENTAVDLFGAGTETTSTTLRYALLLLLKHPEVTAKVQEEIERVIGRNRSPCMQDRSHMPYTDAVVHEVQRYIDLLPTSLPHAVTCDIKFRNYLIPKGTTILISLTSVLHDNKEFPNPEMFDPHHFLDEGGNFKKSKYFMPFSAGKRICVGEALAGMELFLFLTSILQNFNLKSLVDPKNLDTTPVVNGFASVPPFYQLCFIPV
How it was run: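 Inhibition of CYP2C9 is scored as loss of luminescence, with 57uM sulphaphenazole defining 100% inhibition. Substrate Luciferin-H is used at 100uM, equal to its KM; enzyme at 10nM in 25mM KPO4, 60 min at 37C with NADPH regeneration.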

[9] = target: Cytochrome P450 3A4 (Homo sapiens) (UniProt P08684); test: qHTS Assay for Inhibitors and Substrates of Cytochrome P450 3A4 (AID 884); settings: recombinant CYP3A4, Luciferin-PPXE luminescence; series mostly up to 57.1 µM; further: potency means the concentration at half of the fitted maximal effect; nearly all actives have a fitted effect of over 50% in size
Chain of Cytochrome P450 3A4 (Homo sapiens) (P08684 whole entry, looked up): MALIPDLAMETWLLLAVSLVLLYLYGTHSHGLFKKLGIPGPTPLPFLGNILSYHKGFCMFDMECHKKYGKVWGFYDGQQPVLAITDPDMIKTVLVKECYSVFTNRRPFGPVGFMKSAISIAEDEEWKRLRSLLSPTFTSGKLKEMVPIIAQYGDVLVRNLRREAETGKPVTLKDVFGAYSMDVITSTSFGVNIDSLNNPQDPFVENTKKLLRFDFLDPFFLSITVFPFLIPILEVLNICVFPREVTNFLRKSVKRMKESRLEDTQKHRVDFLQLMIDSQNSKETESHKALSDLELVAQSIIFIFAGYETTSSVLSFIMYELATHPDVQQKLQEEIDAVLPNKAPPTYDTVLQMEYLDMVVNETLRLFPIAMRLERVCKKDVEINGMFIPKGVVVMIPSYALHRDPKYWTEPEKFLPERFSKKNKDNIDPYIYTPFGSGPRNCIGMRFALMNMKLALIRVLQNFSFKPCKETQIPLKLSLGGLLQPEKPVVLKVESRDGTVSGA
How it was run: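 20 nM human CYP3A4 with 25 uM Luciferin-PPXE (at KM) in 200 mM KPO4, preincubated 10 min with compound; NADPH regeneration started a 60 min RT reaction. Luciferin detected by luminescence, normalized to 57 uM ketoconazole as full inhibition.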

[10] = target: Cytochrome P450 3A4 (Homo sapiens) (UniProt P08684); test: qHTS Assay for Activators of Cytochrome P450 3A4 (AID 885); settings: recombinant CYP3A4, Luciferin-PPXE luminescence, 60 min; series mostly up to 57.1 µM; further: nearly all actives have a fitted effect of over 65% in size
How it was run: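 Quantitative HTS format: compounds preincubated with 20nM human CYP3A4 and Luciferin-PPXE substrate at KM, reaction started by NADPH regeneration, stopped after 60 min, luciferase luminescence read 20 min later.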

Measured: Potency

COC(=O)C1=C(C(=O)OC)[C@@H]2N(C)c3ccccc3[C@@]23C[C@@H](CO)N=C3N1
inactive: [1] | [2] | [3] | [4]

COc1ccc(NC(=O)N2CCc3nc(COc4ccccc4)c4c(c3C2)CO[C@@H](C)C4)cc1
inactive: [1] | [2] | [3] | [4]

CCO[C@H](c1cc(OC)cc([N+](=O)[O-])c1OC)[C@H](C)C=CCC(=O)OC
inactive: [1] | [2] | [3] | [5] | [4]

COC(=O)C1=C(C(=O)OC)[C@@H]2Nc3ccccc3[C@@]23C[C@@H](C(=O)OC)N(S(=O)(=O)c2ccc(C)cc2)C3=N1
inactive: [1] | [2] | [3] | [5] | [4]

CCOC(=O)CN1C(=O)N[C@@H](c2ccco2)C(C(C)=O)=C1C
inactive: [1] | [2] | [3] | [5] | [4]

CCCCc1nc2c(c3c1C[C@H](C)OC3)CN(C(=O)COC)CC2
inactive: [1] | [2] | [3] | [4]

CCN1C(=O)NC(c2ccco2)C(C(=O)OC)=C1C (stereo unspecified)
inactive: [1] | [2] | [3] | [4]

CCN1C(=O)N[C@@H](c2cccc(C(F)(F)F)c2)C(C(C)=O)=C1C
inactive: [1] | [2] | [3] | [5] | [4]

COC[C@@H](O)[C@@H](OC)[C@H](OC)[C@H](Cc1c(OC)cc(OC)cc1OC)OC
inactive: [1] | [2] | [3] | [5] | [4]

CCCCC1=CC2=CC(=O)C(C)(OC(=O)CC)C(=O)C2=CN1c1cccc(C#N)c1 (stereo unspecified)
inactive: [1] | [2] | [3] | [4]

CC(C)CON=C1C[C@@H](O)[C@@H](O)[C@@H]2[C@H]3C(=O)N(c4cccc(Oc5ccccc5)c4)C(=O)[C@@H]3CC[C@H]12
inactive: [1] | [2] | [3] | [4]

COC/C=C/C1=CC2=CC(=O)C(C)(OC(=O)c3cnc4ccccc4n3)C(=O)C2=CN1Cc1ccccc1 (stereo unspecified)
inactive: [1] | [2] | [3] | [4]

CCN(CC)CCCN1C=C2C(=O)C(C)(OC(=O)CCC(=O)OC)C(=O)C=C2C=C1C1CC1 (stereo unspecified)
inactive: [1] | [2] | [3] | [5] | [4]

CCCCC1=CC2=CC(=O)C(C)(OC(=O)CC)C(=O)C2=CN1CCN1CCOCC1 (stereo unspecified)
inactive: [1] | [2] | [3] | [5] | [4]

COC(=O)CCCC1=CC2=C(c3ccccc3)C(=O)C(C)(OC(=O)C3CCCC3)C(=O)C2=CN1C1CC1 (stereo unspecified)
inactive: [1] | [2] | [3] | [5] | [4]

CC(=O)[C@@H]1[C@@H](C)N(Cc2ccccc2)C(=O)N[C@H]1c1cccc(C(F)(F)F)c1
inactive: [1] | [2] | [3] | [4]

CCOC(=O)CN1C(=O)N[C@@H](c2ccccc2)[C@H](C(=O)OC)[C@H]1C
inactive: [1] | [2] | [3] | [4]

CCOC(=O)C=CCCCC=CC(=O)c1ccccc1
inactive: [1] | [2] | [3] | [5] | [4]

CC1(OC(=O)CCc2ccccc2)C(=O)C=C2C=C3CCCN3C=C2C1=O (stereo unspecified)
inactive: [1] | [2] | [3] | [4]

CCCCC1=CC2=CC(=O)C(C)(OC(=O)CC)C(=O)C2=CN1Cc1ccco1 (stereo unspecified)
inactive: [1] | [2] | [3] | [5] | [4]

CCCC[C@@H]1C[C@H]1C(NC(=O)c1ccc(-c2ccccc2)cc1)c1ccc(-c2ccccc2)cc1 (stereo partly specified)
inactive: [6]

COC(=O)[C@@]1(Cc2ccc(F)cc2)[C@H]2c3cc(C(=O)N4CCCC4)n(CCN4CNCC4=O)c3C[C@H]2CN1C(=O)c1ccccc1
active: [8] 7940 nM | [9] 2000 nM
inactive: [7] | [6] | [10]

COC(=O)[C@@]1(Cc2ccccc2)[C@H]2c3cc(C(=O)N4CCCC4)n(Cc4ccccn4)c3C[C@H]2CN1C(=O)c1ccccc1
active: [8] 199 nM | [9] 2000 nM
inactive: [10]

CCC/C=C(\CCC)C(NC(=O)c1ccc(C(=O)OC)cc1)c1ccc(C(=O)OC)cc1 (stereo unspecified)
inactive: [7] | [10]
active: [8] 2000 nM

COC(=O)[C@@H]1[C@H](CCc2ccccc2)NC(=O)N(Cc2ccccc2)[C@@H]1C
inactive: [1] | [2] | [3] | [4]
